Screening results from PubChem BioAssay.
Only some compounds are listed: those with a hit (about 4.5% of all), similar ones and a draw of the others.
DAX1 inh-1 = DAX1 (NR0B1) inhibition, primary screen. HEK293T StAR-luciferase reporter, SF-1/DAX-1 repression relief. inhibition, % at 6.8 µM. actives 1.1% (n = 370,000). AID 652010;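 active = inhibition above the mean over all tested compounds plus 3 SD, cut at about 3.6% in these data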;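 note: 0% = DAX-1 cells with DMSO and 100% = cells lacking DAX-1 with DMSO; higher inhibition means more luminescence from relief of DAX-1 repression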
DAX1 inh-2 = inhibits human nuclear receptor DAX1. inhibition, % at 6.75 µM. HEK293 Gal4-DAX1 luciferase reporter, luminescence. actives 0.99% (n = 340,000);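 active = inhibition above the mean over all tested compounds plus 3 SD, cut at about 4.2% in these data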;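 note: 0% = DAX1-transfected cells with DMSO and 100% = empty-vector control cells with DMSO; inhibition shows as a rise in luminescence from relieved DAX1 repression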
Target sequence (P51843 207-470 limits assumed): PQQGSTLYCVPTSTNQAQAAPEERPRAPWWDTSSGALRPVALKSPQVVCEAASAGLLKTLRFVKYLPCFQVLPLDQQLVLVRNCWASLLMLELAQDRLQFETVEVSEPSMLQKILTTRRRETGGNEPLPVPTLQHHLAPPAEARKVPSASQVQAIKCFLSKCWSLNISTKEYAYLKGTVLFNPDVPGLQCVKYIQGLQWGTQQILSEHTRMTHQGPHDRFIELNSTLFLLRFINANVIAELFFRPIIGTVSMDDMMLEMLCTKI
FXN GAA850 act = increases GAA850 frataxin promoter reporter activity. HEK293 lucGAA850 FXN promoter luciferase reporter, 24 h; percent of 10 µM SAHA response. activation, % at 6 µM. actives 0.56% (n = 360,000). AID 540364;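 active = activation above the average of all compounds screened plus 3 SD, cutoff fixed separately per campaign, cut at about 7.5% in these data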;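 note: 0% = DMSO wells and 100% = 10 µM SAHA wells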
ssDAF-12 act = activates DAF-12 receptor from parasite S. stercoralis. HEK293 ssDAF-12/GRIP1 lit1-tk-luc reporter, luminescence; % of 3 µM dafachronic acid response. actives 1% (n = 370,000). AID 652126. activation, % at 6.8 µM;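 active = activation above the mean over all tested compounds plus 3 SD, cut at about 0.9% in these data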;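 note: 0% = DMSO-only wells and 100% = 3 µM delta7-dafachronic acid wells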
hgDAF12 agonist = hgDAF-12 agonism, primary luciferase screen. activation, % at 6.8 µM. actives 1.8% (n = 370,000). HEK293 GAL4-hgDAF12 UAS-luciferase reporter, agonist luminescence; normalized to butyrate control;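 active = activation above a cutoff set at the mean of all screened compounds plus 3 SD, cut at about 10% in these data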;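 note: 0% = DMSO wells and 100% = sodium butyrate wells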
hcDAF-12 act = activates DAF-12 receptor from parasite H. contortus; HEK293 hcDAF-12 lit1-tk-luc reporter, luminescence; 0% DMSO, 100% Δ7-dafachronic acid; activation, % at 6.8 µM; actives 1.4% (n = 370,000); AID 652067;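 active = activation above the mean of all tested compounds plus 3 SD, cut at about 5.5% in these data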;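 note: 100% = response to 3 µM Δ7-dafachronic acid high control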
Active calls of the source: *; nt = no result shown.

SMILES | DAX1 inh-1 | DAX1 inh-2 | FXN GAA850 act | ssDAF-12 act | hgDAF12 agonist | hcDAF-12 act
Cc1ccc(NC(=O)Nc2ccc3c(c2)nnn3C)cc1C | 1 | 5.3* | 2 | -1 | 2 | 1
CCn1ccc(C(=O)Nc2ccc(Cl)cn2)n1 | 4.2* | 2 | 4 | -1 | 9 | 2
Cc1ccc(OCCCCCCN2CCNCC2)c(Br)c1 | 0 | 4.7* | 3 | -1 | 4 | 5.9*
CC(C)[C@H]1COc2c3ccccc3nn21 | 2 | nt | nt | 0 | 4 | 2
CCN(CC)C(=O)[C@H]1CC(CC(=O)NCC23CC4CC(CC(C4)C2)C3)C(=O)N2CCc3c([nH]c4ccc(OC)cc34)[C@]12C (stereo partly drawn) | 0 | -1 | -1 | -1 | 1 | -2
O=S1(=O)CC2c3ccc(F)cc3CN2CN1Cc1ccccc1 (stereo not drawn) | 0 | nt | nt | -1 | 2 | 2
O=S1(=O)CC2c3ccccc3CCN2CN1CCc1ccccc1 (stereo not drawn) | 0 | nt | nt | -1 | 0 | -1
Cc1ccc(NC(=O)OC2CC3CC2[C@H]2CCCCN2C3)cc1 (stereo partly drawn) | 0 | nt | nt | -1 | 11* | 0
CCS(=O)(=O)N1Cc2ccccc2CC1C(=O)Nc1nc2c(C)cccc2s1 (stereo not drawn) | 0 | 1 | 4 | -1 | 4 | 2
COc1ccc(-c2nc(NC(=O)Cn3c(=O)oc4ccccc43)sc2C)cc1 | 0 | 4.7* | -1 | 0 | 2 | 3
O=C(CC1C[C@H](C(=O)N2CCOCC2)[C@@]2(CCC3CCCC3)c3[nH]c4ccccc4c3CCN2C1=O)NCCC1=CCCCC1 (stereo partly drawn) | 3 | 0 | -1 | 0 | 0 | 1
C[C@H]1O[C@@H](n2c3ccc(Cl)cc3c3ccc4c5cc(Cl)ccc5[nH]c4c32)[C@H](O)[C@H](O)[C@H]1O | 1 | nt | nt | -2 | 1 | -1
O=C(CSc1nc(=O)n2ccccc2n1)NCCc1ccccc1 | 3.9* | 0 | 1 | 0 | 0 | 0
COc1ccccc1-c1cc(C(F)(F)F)nc(S(=O)(=O)CCCC(=O)Nc2cc(C)on2)n1 | 0 | -1 | -4 | -1 | 2 | 0
CCN(CC)c1ccc([C@H]2[C@@H]3CCCC[C@]3(O)CCN2CC(=O)NCc2ccco2)cc1 | 0 | 4.7* | 0 | -1 | 0 | -2
C[C@H]1[C@@H](c2ccccc2)Oc2c(Cl)cccc2S(=O)(=O)N1C | -1 | nt | nt | -1 | 5 | -2
Cc1ccccc1NC(=O)C(=O)NCCCN1CCCC1=O | 3.7* | 1 | 2 | 0 | 0 | 3
CC(=O)c1ccc(-c2nc3ccccc3n2C)o1 | 1 | 0 | 3 | 0 | 11* | 5
O=C(Nc1nnc(S(=O)(=O)Cc2ccc(F)cc2)s1)c1ccccc1F | 0 | -1 | 0 | 1.3* | -1 | -3
O=c1cc(-c2ccccc2F)oc2ccccc12 | 2 | 0 | 7 | -1 | 11* | 1
CC(=O)NC(=S)Nc1ccccc1F | 0 | 6.3* | 2 | -1 | -1 | -1
O=C(O)C1Cc2[nH]cnc2C(c2ccccc2O)N1 (stereo not drawn) | 0 | 1 | 1 | 0 | 1 | 6.0*
CC1OC(CCc2cccc(Cl)c2)Cc2[nH][nH]c(=O)c21 (stereo not drawn) | 3 | nt | nt | 2.0* | 7 | 4
Nc1cc(N)nc(SCCOc2ccccc2F)n1 | 0 | 1 | 4 | 0 | 11* | 2
CC(C)(C)c1ccc(C(=O)Nn2cnnc2)cc1 | 0 | 3 | 1 | 1.0* | 5 | 4
SMILES | DAX1 inh-1 | DAX1 inh-2 | FXN GAA850 act | ssDAF-12 act | hgDAF12 agonist | hcDAF-12 act
O=C1NC(c2cccc([N+](=O)[O-])c2)=CCN1c1ccccc1O | 0 | 1 | 0 | 2.3* | 4 | 1
O=C(CCC(=O)CCN1CCCCC1)CCN1CCCCC1 | 0 | 2 | 1 | 0 | 3 | 1
CC(=O)c1cccc(NC(=O)C2CCCC2)c1 | 0 | 0 | -2 | -1 | 0 | -1
O=C(COC(=O)c1ccc2c(c1)OCCO2)Nc1ccc(F)cc1F | 0 | 0 | -2 | -1 | -1 | -1
O=C1C(=Cc2cccc(F)c2)Cc2ccccc21 | 0 | nt | nt | -1 | 13* | -1
O=C(NNc1nc2ccccc2s1)c1ccccc1F | 0 | 0 | 1 | 0 | -1 | 5.8*
COC(=O)C(NC(=O)c1ccccc1C)(Nc1ncc(S(=O)(=O)c2ccc([N+](=O)[O-])cc2)s1)C(F)(F)F (stereo not drawn) | -1 | 0 | 0 | -2 | -4 | -1
COc1ccc(/C=c2\sc3nc(-c4ccccc4OC)nn3c2=O)c(OC)c1 | 0 | 0 | 2 | 0.9* | 2 | 4
CCOC(=O)N1C(=O)C[C@](Sc2ccc(OC)cc2)(C(=O)N2CCN(c3ncccn3)CC2)[C@H]1c1ccc(OC)cc1 | -2 | nt | nt | 0 | -1 | -2
Cc1ccc(NC(=O)CSc2nsc(SCC(=O)Nc3ccc(C)cc3C)c2C#N)c(C)c1 | -1 | 1 | 0 | -2 | 0 | -1
C/C(=N\NC(=O)c1ccccc1N)c1ccc(NC(=O)Cc2ccccc2)cc1 | 2 | 6.9* | 2 | 1 | 8 | 3
COc1ccc(/C=C2\SC(=O)N(CCNC(=O)CN3C(=O)NC4(CCCC4)C3=O)C2=O)cc1 | 4.2* | 2 | 3 | 0 | 5 | 2
CC(C)=CCN1CCN(Cc2c[nH]c3ccccc23)CC1CCO (stereo not drawn) | 0 | 0 | 2 | 0.9* | 3 | 3
CCOc1ccc(Nc2cc(C)nc3c(C)cccc23)cc1 | 0 | 4.9* | 1 | -2 | -2 | -2
COc1ccc(C)cc1S(=O)(=O)N(CC(=O)O)c1ccc(C)cc1 | 0 | 0 | -3 | -1 | 2 | -1
O=C(NCCc1ccccc1)OCc1cn(Cc2ccccc2F)nn1 | 0 | nt | nt | 1 | -1 | -1
ON=Cc1ccnc2ccccc12 | 0 | 2 | -1 | -1 | 0 | -1
COC(=O)C1=C(C)N(Cc2cccc(C(F)(F)F)c2)C(=NCc2cc(OC)c(OC)c(OC)c2)NC1c1cccc(C(F)(F)F)c1 (stereo not drawn) | -1 | nt | nt | -1 | -2 | -1
CCCCN1C(=O)N(c2ccc(Cl)cc2)C(C)(O)CC1(C)C (stereo not drawn) | 0 | 4.5* | 2 | -2 | 0 | 0
COc1ccc(/C=C2/C(=O)N(c3ccccc3)N=C2C)cc1Br | 0 | 0 | -1 | 0 | 5 | 6.4*
CCN(CC)CC(O)Cn1c(-c2cccc(Cl)c2)nc2cc(C)c(C)cc21 (stereo not drawn) | 1 | 4.2* | 2 | -1 | 2 | 2
